gsp agonist – gsp mutant agonism; gsp mutant cells, cAMP HTRF, 30 min; Potency, µM (series often up to 76.9 µM), most hits filed as activators; actives 0.13% (n = 340,000); AID 624287; active = well fitted activation curve with a large enough effect; inconclusive = small, poorly fitted or top-dose-only effect, or another doubt; inactive = no such curve, though single readings can be large or run the other way; cell line not stated here;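 note: phosphodiesterase inhibitor Ro 20-1724 added with compounds to block cAMP breakdown; nearly all actives have a fitted effect of over 60% in size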
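Cells stably selected in G418 were plated at 2000/well, grown 16-24 hr, then given compounds in DMSO with the PDE inhibitor […] (300 uM solution added) for 30 min at 37C; cAMP was read by HTRF.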
gsp antagonist – gsp mutant antagonism; gsp-mutant cells, cAMP HTRF, 30 min; Potency, µM (series often up to 76.9 µM), usual class: inhibitors; actives 0.4% (n = 340,000); AID 624288; calls by dose curve; cell line not stated here;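 note: intracellular cAMP measured with PDE inhibitor Ro 20-1724 present during compound exposure; nearly all actives have a fitted effect of over 65% in size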
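G418-selected cells were plated in DMEM/10% FBS for 16-24 h at 37C, then treated with compounds plus the PDE inhibitor […] (300 uM solution added) for 30 min at 37C. Intracellular cAMP was measured by HTRF after 30 min lysis at room temperature.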
Giardia killer – Giardia lamblia killing; AID 540267; actives 0.15% (n = 340,000); Giardia lamblia trophozoite viability; activity change, % at 7.66 µM, hits read low; in the data active = activity change below about -80%; inconclusive = between about -30% and that limit;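 note: parasites exposed to compound for two days anaerobically before the ATP read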
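Compounds were tested on trophozoites seeded at 100 cells/well and held 48 hrs at 37 deg C anaerobically. An ATP-based luminescent kit measured the remaining live cells.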
RXFP1 antagonist – antagonists of human relaxin receptor RXFP1; actives 0.59% (n = 350,000); AID 1259400; HEK293-RXFP1, relaxin-stimulated cAMP HTRF, 30 min; active compounds read low; activity change, negative = inhibition, % at 57.5 µM;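 active = activity change of -60% or lower, but not beyond a set lower limit; inconclusive = change between -60% and -40%, or beyond the set limit; inactive = change above -40%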
Target sequence (Q9HBX9 whole entry, looked up): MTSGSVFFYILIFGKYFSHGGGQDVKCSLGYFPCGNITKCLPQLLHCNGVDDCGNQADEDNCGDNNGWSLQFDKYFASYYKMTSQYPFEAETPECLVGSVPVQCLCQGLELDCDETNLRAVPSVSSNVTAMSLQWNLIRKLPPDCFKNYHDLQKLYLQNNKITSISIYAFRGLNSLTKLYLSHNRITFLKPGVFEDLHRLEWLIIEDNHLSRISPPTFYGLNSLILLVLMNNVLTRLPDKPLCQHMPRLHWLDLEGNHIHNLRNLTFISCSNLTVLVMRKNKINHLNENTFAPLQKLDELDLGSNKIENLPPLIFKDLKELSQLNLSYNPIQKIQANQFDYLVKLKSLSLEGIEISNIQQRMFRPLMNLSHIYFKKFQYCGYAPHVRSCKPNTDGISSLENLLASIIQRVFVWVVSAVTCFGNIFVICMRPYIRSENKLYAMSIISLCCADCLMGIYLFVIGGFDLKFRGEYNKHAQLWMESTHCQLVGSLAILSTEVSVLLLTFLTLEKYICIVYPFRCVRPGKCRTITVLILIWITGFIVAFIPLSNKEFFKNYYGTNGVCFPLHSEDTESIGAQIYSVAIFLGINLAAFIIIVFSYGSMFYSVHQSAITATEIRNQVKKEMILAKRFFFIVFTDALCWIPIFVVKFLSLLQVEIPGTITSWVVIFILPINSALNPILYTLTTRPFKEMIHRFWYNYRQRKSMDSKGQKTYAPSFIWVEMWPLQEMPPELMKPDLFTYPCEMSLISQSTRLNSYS
RXFP1 agonist – agonists of human relaxin receptor RXFP1 | HEK293T-RXFP1 cAMP TR-FRET, 30 min; response scale: percent of porcine relaxin response, buffer zero | Potency, µM (top dose mostly 57.5 µM), actives largely listed as activators | AID 2676 | actives 0.3% (n = 370,000); active = well fitted activation curve with a large enough effect; inconclusive = small, poorly fitted or top-dose-only effect; note: nearly all actives have a fitted effect of over 60% in size
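Agonist response is measured as cAMP accumulation in an RXFP1-transfected HEK293T line under PDE4 inhibition. Values are scaled between buffer-only and 29 nM porcine relaxin, and EC50s come from standard Hill equation fits.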
FBPA coupling cs – counter-screen for Giardia aldolase inhibitors: coupling enzyme system; coupling enzyme system counterscreen, AmpLite Red fluorescence; activity change, negative = inhibition, % at 58.2 µM, hits read low; actives 0.67% (n = 290,000); AID 2472; in the data active = activity change below about -30%
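Counterscreen of the coupled detection system alone, without aldolase: glyceraldehyde-3-phosphate coupling enzymes plus AmpLite Red readout. Compounds at 57.5 uM final, 10 min RT preincubation, 20 min RT reaction, fluorescence 525/598 nm.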
Numbers stand for hits; i = inactive; ? = inconclusive; nt = no result given; [ ] = another dose, or the depositor's remark. A selection: hits, their analogues and other compounds. The true share with any hit is near 1.6%.

SMILES	gsp agonist	gsp antagonist	Giardia killer	RXFP1 antagonist	RXFP1 agonist	FBPA coupling cs
CCOC(=O)C(=O)N(Nc1ccc(C)cc1)c1ccc(C)cc1	?	i	i	-68	i	i
CCC[C@@H](NS(=O)(=O)c1ccc(C)cc1)C(=O)Oc1ccc2c3c(c(=O)oc2c1)CCC3	?	28.2µM	i	i	i	i
Cc1nnc(Sc2cc(NCCO)c([N+](=O)[O-])c3nonc23)s1	?	?	i	-82.1	i	i
CN(C)S(=O)(=O)c1ccc2nc(NC(=O)c3cccnc3)sc2c1	i	i	i	i	i	i
N#C/C(=C\c1ccc(N2CCOCC2)c([N+](=O)[O-])c1)c1nc2ccccc2[nH]1	i	i	i	i	i	i
NC(=S)c1cc2ccc(O)cc2oc1=O	2.5µM	i	i	nt	13µM	i
Cn1c(C(=O)NCCN2CCc3ccccc3C2)cc2c(=O)n(C)c3ccccc3c21	i	i	i	nt	i	-30
N#C/C(=C/c1ccc(N2CCOCC2)o1)c1ccc(Cl)cc1	i	i	i	i	i	-46.7
Cc1ccc(CNC(=O)c2cnc(N(C)C)nc2)cc1	nt	nt	nt	i	i	nt
CC(C)(C)N1C(=O)c2ccc(C(=O)Nc3cc(C(=O)O)cc(C(=O)O)c3)cc2C1=O	i	i	i	i	i	i
CCN(CC)CCNC(=O)c1ccc(Cn2c(SCc3ccccc3)nc3cccnc32)cc1	nt	nt	nt	i	i	nt
CC(=O)OC[C@@H]1O[C@@H](O/N=C2/C[C@@H](O)[C@@H](O)[C@@H]3[C@@H]4C(=O)N(c5cccc(Oc6ccccc6)c5)C(=O)[C@H]4CC[C@@H]23)[C@H](OC(C)=O)[C@H](OC(C)=O)[C@@H]1OC(C)=O	nt	nt	nt	nt	nt	i
Oc1cc2ccccc2cc1-c1n[nH]c(=S)o1	i	28.2µM	i	i	i	i
COc1ccc(-c2nn3c(-c4cc(-c5ccccc5)n[nH]4)nnc3s2)cc1OC	nt	nt	i	nt	nt	nt
Cc1noc(C)c1C(=O)N1CCCC(C(=O)c2ccc(Cl)cc2)C1 (stereo not given)	i[15.4 µM]	i	i	i	i	i
CC(=O)c1ccc(Nc2c3ccccc3cc3occc23)cc1	nt	nt	nt	nt	nt	i
CC(=O)N1CCN(c2ccc(Nc3ncnc4c3oc3ccccc34)cc2)CC1	i	28µM	i	i	i	i
CC[C@H](C)[C@H](N)C(=O)N[C@H]1CCC(=O)NCC(C(=O)N[C@@H](Cc2ccc(O)cc2)C(=O)N[C@@H](CCCNC(=N)N)C(=O)N[C@@H](CC(C)C)C(=O)N[C@@H](CCCNC(=N)N)C(=O)N[C@@H](Cc2ccc(O)cc2)C(N)=O)NC(=O)[C@@H]2CCCN2C(=O)[C@@H](NC(=O)[C@@H](N)[C@@H](C)CC)CCC(=O)NCC(C(=O)N[C@@H](Cc2ccc(O)cc2)C(=O)N[C@@H](CCCNC(=N)N)C(=O)N[C@@H](CC(C)C)C(=O)N[C@@H](CCCNC(=N)N)C(=O)N[C@@H](Cc2ccc(O)cc2)C(N)=O)NC(=O)[C@@H]2CCCN2C1=O (stereo not given in full)	nt	nt	nt	nt	nt	i
COC(=O)c1ccc(Cn2cc(/C=C\[N+](=O)[O-])c3ccccc32)o1	i	i	i	-95	i	i
CCc1cc2c(=O)c(-c3ccc4c(c3)OCCO4)c(C)oc2cc1OS(C)(=O)=O	i	50.1µM	i	i	i	i
COc1ccc2nc(NC(=O)c3nc(S(=O)(=O)Cc4ccccc4)ncc3Cl)sc2c1	nt	nt	nt	?	i	nt
O=S(=O)(c1ccc(Cl)nc1)N1CCc2ccccc21	i	i	i	i	i	i
S=C(Nc1ccc2nccnc2c1)N1CCOCC1	i[15.4 µM]	i	i	i	i	-34.3
Cc1[nH]nc(-c2ccc(O)c(C)c2O)c1-c1cnn(-c2ccccc2)c1	i	i	i	-87.2	i	i
CCC(O)CNc1nc(-n2nc(C)cc2C)nc2sc3c(c12)CCCC3 (stereo not given)	nt	nt	nt	nt	i	i
SMILES	gsp agonist	gsp antagonist	Giardia killer	RXFP1 antagonist	RXFP1 agonist	FBPA coupling cs
Cc1cc(C)cc(N(C(=O)c2snc(C(N)=O)c2N)C(C(=O)NCC2CCCO2)c2ccc(C)o2)c1 (stereo not given)	i	i	i	-60.6	i	i
COc1cccc(S(=O)(=O)N2CCN(c3nc(-c4cccs4)nc4ccccc34)CC2)c1	nt	nt	i	nt	nt	nt
COc1ccc([C@]23Cc4ccccc4C(O2)c2c(cc(C)n(Cc4ccccc4)c2=O)O3)cc1	nt	nt	nt	nt	i[11.5 µM]	i
COc1ccc(/C=C2\SC(=S)N(CCC(=O)Nc3ccccc3C(=O)O)C2=O)cc1	i	i	i	i	i	i
COc1ccccc1OCC(=O)N(Cc1ccco1)Cc1ccccc1F	nt	nt	nt	-61.8	i	nt
Cc1cccc(C)c1NC(=O)CN1C(=O)NC(C)(C2CC2)C1=O (stereo not given)	i	i	i	i	nt	nt
O=[N+]([O-])c1cccc(COc2ncnc3cc([N+](=O)[O-])ccc23)c1	?	i	i	i	28µM	i
Cc1cc(O)c(CN2CCN(c3ccc(F)cc3)CC2)c2oc(=O)cc(C)c12	nt	nt	nt	i	25µM	nt
CCC1(CC)Cc2ccccc2C2=C(C(=O)N3CCCCC3)C(=O)C(=O)N21	i	i	i	i	i	-34
Cc1ccc(/C=C/C(=O)C2C(=O)c3ccccc3C2=O)cc1	i	i	-86.0	i	i	i
Cc1noc(C)c1-c1ccc2ncnc(NCc3cccc(C(F)(F)F)c3)c2c1	nt	nt	nt	nt	nt	i
CC(=O)Nc1ccc(N2CCN(C(=O)c3cccs3)CC2)cc1	i	i	i	i	i	i
CC1CC=CC2C1C(=O)N(Cc1ccccc1)C2c1ccc(-c2cc3ccccc3s2)cc1F (stereo not given)	nt	nt	i	nt	nt	i
CCCN1CNc2c(c(=O)[nH]c(=S)n2CCc2ccc(OCC)c(OCC)c2)C1	nt	nt	i	nt	nt	nt
Clc1ccc(Cn2c3c(c4ccccc42)CCc2cc4ccccc4nc2-3)cc1	nt	nt	i	nt	nt	nt
COc1cccc(C(=O)NNC(=O)C(=O)Nc2ccc(C)cc2)c1	i	i	i	i	i	i
Cc1cccc(C(=O)Oc2c(Sc3ccccc3)c(C)nn2C(C)(C)C)c1	nt	nt	nt	nt	i	nt
CCOc1ccc(-c2nonc2NC(=O)c2oc3cc(C)ccc3c2C)cc1	nt	nt	nt	-66	i	nt
O=C(Nc1ccc2nc(SCC(=O)N3CCOCC3)sc2c1)c1cccc(F)c1	nt	nt	nt	-86.2	i	nt
CC(=O)Nc1ccc(SCCN2CCN(CCc3ccccc3)CCC2=O)cc1	nt	nt	i	nt	nt	i
COc1cc(C(=O)NCC(=O)NCC(c2ccco2)N2CCCCC2)cc(OC)c1OC (stereo not given)	i	i	i	i	i	nt
CCCCC1CCC(C(=O)OC(C)C(=O)Nc2ccc(NC(C)=O)cc2)CC1 (stereo not given)	?	i	i	i	i	nt
Cc1ccc(C(C)C)c(OCC(O)CN2CCc3ccccc3C2)c1 (stereo not given)	i	i	i	-80	i	i
Cc1ccc[n+](/C(C(=S)NCc2ccco2)=C(/[O-])c2ccccc2Cl)c1	i	i	i	i	i	-32
CC(C)Cn1c(N)c(C(=O)NCC2CCCO2)c2nc3ccccc3nc21 (stereo not given)	i	i	i	i	i	-47
CCOC(=O)c1c(NC(=O)C2COc3ccccc3O2)sc2c1CCN(Cc1ccccc1)C2 (stereo not given)	i	i	i	i	i	i
Cc1ccc2c(c1)[nH]c1c(N3CCN(Cc4ccccc4)CC3)ncnc12	i	?	i	i	i	i

Screening results as filed in PubChem BioAssay.
